System: T1, TRKA
T1 construct: gene NTRK1
Conditions: concentration: 1 μM, replicates: in singlicate; n = 1
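Note: KINOMEscan kinase panel screen.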

Q: CCn1c(-c2nonc2N)nc2c(-c3ccccc3)ncc(OCCCN)c21.O=C(O)C(F)(F)F.O=C(O)C(F)(F)F [GSK260205] was tested. Which “%Inh” value did it give?
A: Its value is 0%.

Q: With Cc1ccc(-c2ccc3occ(-c4ccc(S(C)=O)cc4)c3c2)nn1 (stereo not shown) as the compound, how does the “%Inh” value read?
A: The value was 0%.

Q: Cn1cc(-c2ccc3c(c2)CCN3C(=O)Cc2cc(F)cc(F)c2F)c2c(N)ncnc21 [GSK2634140] was tested. Which “%Inh” value did it give?
A: The value was 36%.

Q: COc1ccc(C)c(Nc2ccnc(Nc3ccc(-c4cnc[nH]4)cc3)n2)c1.Cl [GW784041] was tested. Which “%Inh” value did it give?
A: Its value is 0%.

Q: With c1ccc(Oc2ccc(Nc3ccnc4cc(-c5ccc(CN6CCCCC6)o5)ccc34)cc2)nc1 [GW567143] as the compound, how does the “%Inh” value read?
A: Its value is 98.7%.

Q: With CN(c1ccc(F)c(NC(=O)c2cccc(OC(C)(C)C#N)c2Cl)c1)c1ccc2nc(NC(=O)C3CC3)sc2n1 as the compound, how does the “%Inh” value read?
A: The value was 6%.

Q: How did the “%Inh” value turn out when COc1cc(Nc2nccc(N3CCC(NS(=O)(=O)c4ccc(NC(C)=O)cc4)CC3)n2)cc(OC)c1OC [GSK1379825] was run?
A: Its value is 100%.

Q: Cc1ccc(C)c(NC(=O)Nc2ccc(C)c(-c3ccc(C(=O)Nc4ccncc4)cc3)c2)c1 [GSK1398473] was tested. Which “%Inh” value did it give?
A: The value was 0%.

Q: For CCNc1nccc(-c2c(-c3ccc(F)cc3)ncn2C2CCN(C)CC2)n1, which “%Inh” value is on record?
A: Its value is 0%.

Q: For Cc1ccc(NC(=O)c2cccc(N3CCCCC3)c2)cc1-c1ccc(C(=O)NCC2CC2)cc1 [GSK1917008], which “%Inh” value is on record?
A: Its value is 0%.

Q: How did the “%Inh” value turn out when Cl.Cl.NCC(NC(=O)c1cc(-c2cccnc2)c(-c2ccnc3[nH]ccc23)s1)c1ccccc1 (stereo not shown) [GSK1323434] was run?
A: The value was 31%.

Q: How did the “%Inh” value turn out when COc1cccc(-c2nc(-c3ccccc3)[nH]c2-c2ccncc2)c1 [SB-610250] was run?
A: Its value is 0%.

Q: Cn1cc(-c2cnc(N)c3c(-c4ccc5c(c4)CCN5C(=O)Cc4ccccc4)csc23)cn1 [GSK2593074] was tested. Which “%Inh” value did it give?
A: The value was 79%.

Q: How did the “%Inh” value turn out when CN(C)CCNS(=O)(=O)c1ccc(-c2ccnc3[nH]ccc23)cc1 [GSK977620] was run?
A: The value was 93.4%.

Q: For O=C(Nc1n[nH]c2nc(-c3cccc(O)c3)ccc12)C1CC1 [SB-711805], which “%Inh” value is on record?
A: The value was 4%.

Q: With Nc1cccc(-c2ccc3c(N)n[nH]c3c2)c1 [GSK2193613] as the compound, how does the “%Inh” value read?
A: The value was 35%.

Q: With Cl.O=C(Nc1ccc(Oc2ccc3[nH]c(NC(=O)c4ccco4)nc3c2)cc1)Nc1cc(C(F)(F)F)ccc1F [GW683134] as the compound, how does the “%Inh” value read?
A: Its value is 98.9%.

Q: How did the “%Inh” value turn out when COc1cccc2c(-c3ccncc3)c(-c3ccc(F)cc3)nn12 [GW468513] was run?
A: Its value is 17%.

Q: With COc1cc(Nc2ccnc3cc(-c4ccncc4)ccc23)cc(OC)c1OC.Cl [GW494610] as the compound, how does the “%Inh” value read?
A: Its value is 38%.

Q: How did the “%Inh” value turn out when O=C(O)C(F)(F)F.O=c1[nH]ccc2nc(N[C@@H]3CCNC3)nc(Nc3ccc4c(c3)S(=O)(=O)CC4)c12 [GSK2181306] was run?
A: The value was 100%.

Q: With Cl.N#CCc1ccc(Nc2nccc(Nc3ccc(Oc4ccccc4)cc3)n2)cc1 [GW639905] as the compound, how does the “%Inh” value read?
A: The value was 0%.

Q: Which “%Inh” value does the source give for Cc1ccc(O)cc1Nc1ccnc2cc(-c3ccc(CN4CCCCC4)o3)ccc12 [GW557777] here?
A: Its value is 42%.

Q: Which “%Inh” value does the source give for Cl.Cl.NC(CNC(=O)c1cc(Br)c(-c2ccnc3[nH]ccc23)s1)c1ccccc1 (stereo not shown) [GSK1322949] here?
A: The value was 100%.

Q: For CN(c1ccc2c(c1)nc(NCc1ccccc1)n2C)c1ccnc(Nc2ccc(CS(C)(=O)=O)cc2)n1.Cl [GW811603], which “%Inh” value is on record?
A: The value was 78%.

Q: Cc1ccc(O)cc1Nc1ccnc2ccc(C(C)(C)C)cc12 [GW856805] was tested. Which “%Inh” value did it give?
A: The value was 37%.

Q: Which “%Inh” value does the source give for COC(=O)Nc1nc2ccc(Oc3ccc(NC(=O)Nc4cc(C(F)(F)F)ccc4F)cc3)cc2[nH]1.Cl [GW654607] here?
A: Its value is 100%.

Q: Which “%Inh” value does the source give for Cn1cc(-c2ccc3c(c2)CCN3C(=O)Cc2cc(F)cc(C(F)(F)F)c2)c2c(N)ncnc21 [GSK2635225] here?
A: Its value is 49%.

Q: How did the “%Inh” value turn out when COc1cccc(CC(=O)N2CCc3cc(-c4cn(C)c5ncnc(N)c45)ccc32)c1 [GSK2608899] was run?
A: Its value is 75%.

Q: Which “%Inh” value does the source give for N#Cc1cnc2cc(-c3cnc(CNCCN4CCOCC4)s3)ccc2c1Nc1ccc(Oc2ccccc2)cc1 [GW664114] here?
A: The value was 55%.

Q: O=C(Nc1n[nH]c2cc(-c3cccs3)ccc12)C1CC1 [SB-731284] was tested. Which “%Inh” value did it give?
A: Its value is 3%.

Q: For CN(C)CCOc1ccc(-c2cc(-c3ccc(Cl)c(O)c3)c(-c3ccncc3)[nH]2)cc1.Cl.Cl [SB-684387], which “%Inh” value is on record?
A: The value was 9%.

Q: For Cc1cccc(Nc2nc(NCCN)ncc2C(N)=O)c1 [GSK1292139], which “%Inh” value is on record?
A: The value was 72%.

Q: Which “%Inh” value does the source give for COC(=O)Nc1nc2cc(Oc3ccc(NC(=O)Nc4cccc(SC)c4)cc3)ccc2[nH]1.Cl [GW697999] here?
A: The value was 81%.

Q: Which “%Inh” value does the source give for Nc1ncnc2scc(-c3ccc(NC(=O)Cc4cc(F)ccc4F)cc3)c12.O=C(O)C(F)(F)F [SB-731254-M] here?
A: Its value is 62%.

Q: For CC(C)c1nc(-c2ccc(F)c(NS(=O)(=O)c3c(F)cccc3F)c2)c(-c2ccnc(Nc3ccc(N4CCOCC4)nc3)n2)s1 [GSK1804250], which “%Inh” value is on record?
A: Its value is 98%.

Q: How did the “%Inh” value turn out when NCCC(NC(=O)c1cc(Br)c(-c2ccnc3[nH]ccc23)s1)c1ccccc1.O=C(O)C(F)(F)F.O=C(O)C(F)(F)F (stereo not shown) [GSK1307810] was run?
A: The value was 91.4%.

Q: How did the “%Inh” value turn out when COc1ccc(NC(=O)c2ccoc2)cc1-c1ccc(C(=O)NCC2CC2)cc1 [GW810437] was run?
A: The value was 15%.
